Bioassay records from PubChem BioAssay.
Mcl1 Noxa PPI: Mcl-1/Noxa interaction inhibition; Q07820; TR-FRET Mcl-1/Noxa peptide binding, 2 h; inhibition, % at 21.7 µM; 1.5% of 220,000 active;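 active means compounds that cut the protein-peptide binding signal by more than 50% relative to plate controls in a single-dose test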;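 further: His-tagged Mcl-1 with rhodamine Noxa BH3 peptide and terbium anti-His antibody; 0% = Mcl-1 plus Noxa peptide wells and 100% = peptide-only wells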
NOD2-RIPK2 inh: inhibitors of human NOD2-RIPK2 interaction; CHO BLA complementation NOD2-RIPK2, CCF4 ratio; inhibition, % at 4.98 µM; 0.38% of 360,000 active; AID 624267; in the data active means inhibition above about 21%;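 further: 0% = vehicle only and 100% = reference blocker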
Mcl1-Bid inh: Mcl-1/Bid interaction inhibition; 0.97% of 220,000 active; inhibition, % at 21.7 µM; TR-FRET Mcl-1/Bid-Dy647 peptide binding, 1536-well; Q07820;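 active means compounds that cut the binding signal by more than half at the single screening dose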;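 further: His-tagged Mcl-1 with europium anti-His antibody binding Bid BH3 peptide; 0% = Mcl-1 plus peptide wells and 100% = peptide-only wells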
TLR4 MyD88 comp: blocks binding of human TLR4 to MyD88 | HeLa CL3-4 TLR4/MyD88 BLA complementation, FRET ratio | 0.18% of 200,000 active | AID 861 | inhibition, % at 8.4 µM; in the data active means inhibition above about 25%;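 further: 0% = vehicle and 100% = reference inhibitor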
TLR9-MyD88 inh: blocks human TLR9 binding to MyD88; CHO BLA complementation TLR9-MyD88, CCF4 FRET ratio; 0.21% of 340,000 active; inhibition, % at 4.98 µM; Q9NR96+Q99836;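 active means inhibition above the mean over all tested compounds plus 3 SD, cut at about 21% in these data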;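 further: 0% = DMSO only wells and 100% = clavulanate BLA inhibitor control wells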
Mcl-1 Bim block: inhibitors of Bim-Mcl-1 interaction, human; Bead-based flow cytometry, Bim peptide-Mcl-1 binding; inhibition, % at 10 µM; 0.1% of 190,000 active; in the data active means inhibition above about 40%;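 further: 0% = no compound tracer wells and 100% = peptide blocker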
TLR4 MyD88 cnf: confirmation of human TLR4-MyD88 binding inhibitors; AID 941; inhibition, % at 8.4 µM; 50% of 350 active; shares compounds with TLR4 MyD88 comp; HeLa CL3-4 BLA complementation, CCF4 FRET ratio;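 active means mean inhibition across three repeat runs above about 25% carried over from the earlier screen, limit read from the data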;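 further: plate controls were DMSO only for no effect and clavulanic acid blocking BLA at full dose for full effect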
BLA inhibitor ct: counter-screen for TLR4-MyD88 inhibitors: beta-lactamase reporter inhibitors; shares compounds with TLR4 MyD88 comp; inhibition, % at 8.4 µM; 63% of 350 active; HeLa BLA reporter, CCF4 FRET ratio;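 active means mean inhibition over three repeats above about 26% taken from the earlier screen, limit read from the data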;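 further: HeLa cells stably expressing beta-lactamase reporter as counterscreen for TLR4-MyD88 inhibitors; 0% = DMSO and 100% = clavulanic acid full inhibition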
TLR9-MyD88 conf: TLR9-MyD88 interaction inhibition, confirmation; inhibition, % at 4.98 µM; shares compounds with TLR9-MyD88 inh; 51% of 680 active; CHO TLR9/MyD88 BLA complementation, CCF4 FRET ratio;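 active means mean inhibition across three repeats above about 21% taken from the earlier screen, limit read from the data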;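 further: blue over green emission ratio reports constitutive TLR9 MyD88 association via BLA complementation; 0% = DMSO vehicle wells and 100% = clavulanate BLA inhibitor wells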
Target sequence (Q9NR96 whole entry, looked up): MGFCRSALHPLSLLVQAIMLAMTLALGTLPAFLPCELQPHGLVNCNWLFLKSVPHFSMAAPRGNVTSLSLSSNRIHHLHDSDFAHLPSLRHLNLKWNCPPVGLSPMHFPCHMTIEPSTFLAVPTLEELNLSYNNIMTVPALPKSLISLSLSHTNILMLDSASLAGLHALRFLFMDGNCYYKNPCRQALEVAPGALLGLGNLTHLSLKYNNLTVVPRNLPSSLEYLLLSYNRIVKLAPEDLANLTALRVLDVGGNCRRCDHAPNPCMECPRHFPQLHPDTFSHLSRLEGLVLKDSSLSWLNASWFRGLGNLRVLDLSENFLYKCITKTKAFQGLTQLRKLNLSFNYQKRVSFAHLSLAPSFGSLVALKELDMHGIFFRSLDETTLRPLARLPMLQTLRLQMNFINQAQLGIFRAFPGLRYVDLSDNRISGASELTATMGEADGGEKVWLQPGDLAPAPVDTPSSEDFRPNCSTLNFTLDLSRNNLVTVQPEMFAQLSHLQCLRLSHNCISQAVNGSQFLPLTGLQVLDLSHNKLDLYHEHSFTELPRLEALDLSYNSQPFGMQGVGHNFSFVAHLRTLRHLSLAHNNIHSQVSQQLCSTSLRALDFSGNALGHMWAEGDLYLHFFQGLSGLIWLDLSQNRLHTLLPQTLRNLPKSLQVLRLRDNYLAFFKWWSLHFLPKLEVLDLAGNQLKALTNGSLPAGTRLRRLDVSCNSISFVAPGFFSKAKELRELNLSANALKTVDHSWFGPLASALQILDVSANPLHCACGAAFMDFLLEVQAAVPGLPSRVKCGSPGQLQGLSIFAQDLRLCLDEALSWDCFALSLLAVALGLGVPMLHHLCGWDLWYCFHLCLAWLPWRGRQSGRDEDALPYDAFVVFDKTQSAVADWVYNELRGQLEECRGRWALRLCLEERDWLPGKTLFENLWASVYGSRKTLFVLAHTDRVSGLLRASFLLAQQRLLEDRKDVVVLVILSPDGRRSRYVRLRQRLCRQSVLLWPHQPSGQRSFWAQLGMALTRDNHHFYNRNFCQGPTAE
BLA counter-1: counter-screen for TLR9-MyD88 inhibitors: non-selective beta-lactamase inhibitors. shares compounds with TLR9-MyD88 inh. CHO-BLA cells, CCF4 FRET ratio, BLA reporter. inhibition, % at 4.98 µM. 7% of 680 active. AID 540251;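 active means mean inhibition above a 50% cutoff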;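 further: counterscreen of TLR9-MyD88 hits on CMV-driven BLA in CHO-K1 cells; 0% = DMSO alone and 100% = clavulanate blocking BLA; higher means less blue over green ratio so more BLA blockade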
TLR9 CHO tox: CHO cell toxicity counter-screen for TLR9-MyD88 inhibitors; shares compounds with TLR9-MyD88 inh; TLR9-MyD88 CHO cells cytotoxicity, luminescence; inhibition, % at 4.98 µM; 39% of 680 active; AID 588336; in the data active means inhibition above about 11%
NOD2 RIPK2 conf: confirmation of human NOD2-RIPK2 interaction inhibitors | shares compounds with NOD2-RIPK2 inh | CHO cells, NOD2-RIPK2 BLA complementation, CCF4 FRET | inhibition, % at 4.98 µM | 70% of 1,200 active;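 active means mean inhibition across replicates above a set limit taken from the earlier primary screen, cut at about 21% in these data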;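 further: 0% = DMSO-only wells and the high end = clavulanate BLA-blocked wells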
BLA counter-2: NOD2-RIPK2 counterscreen BLA reporter activity. inhibition, % at 4.98 µM. CHO BLA reporter, CCF4 FRET ratio. 57% of 1,200 active. AID 624371. shares compounds with NOD2-RIPK2 inh;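 active means mean inhibition above the low-control mean inhibition plus three low-control SD, cut at about 11% in these data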;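 further: 0% = DMSO only wells and 100% = clavulanate high control wells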
An asterisk follows results filed as active; / = no result given. Most compounds without a hit are left out; they make up all but 1.8% or so of the library.

SMILES | Mcl1 Noxa PPI | NOD2-RIPK2 inh | Mcl1-Bid inh | TLR4 MyD88 comp | TLR9-MyD88 inh | Mcl-1 Bim block | TLR4 MyD88 cnf | BLA inhibitor ct | TLR9-MyD88 conf | BLA counter-1 | TLR9 CHO tox | NOD2 RIPK2 conf | BLA counter-2
COc1cc2nc(/C=C/c3ccc(N(C)C)cc3)sc2cc1SC | 4 | 41* | -37 | 64* | 32* | 0 | 65* | 96* | 53* | 59* | 1 | 78* | 82*
CCN(CC)c1ccc2cc(-c3nc4ccccc4n3C)c(=O)oc2c1 | 1 | 44* | 1 | 49* | 33* | 3 | 58* | 87* | 41* | 49 | 39* | 69* | 75*
CC(C)c1ccc(NC(=O)c2ccc(-c3ccnn3C)c3ccoc23)cc1 | / | -5 | / | / | / | / | / | / | / | / | / | / | /
O=[N+]([O-])c1ccc(C2=NN(c3ccccc3)C(c3ccco3)C2)cc1 (stereo not drawn) | 16 | 41* | -12 | / | 59* | / | / | / | 40* | 41 | 5 | 73* | 69*
CCCOc1ccc(/C=c2\sc3nc(-c4ccco4)nn3c2=O)cc1OCC | 12 | -7 | -12 | 4 | -1 | -4 | / | / | / | / | / | / | /
COc1ccccc1N1C(=O)C2C(C(=O)c3ccccc3)=NN(c3ccccc3)C2C1=O (stereo not drawn) | -182 | 52* | -12 | / | 47* | / | / | / | 26* | 25 | 2 | 59* | 64*
CSCCC(NC(=O)c1ccccc1)C(=O)N1CCN(C(c2ccccc2)c2ccccc2)CC1 (stereo not drawn) | / | 7 | / | / | 8 | / | / | / | / | / | / | / | /
CCN(CC)c1ccc(-c2nc3cnccn3c2NC2CCCC2)cc1 | 39 | 22* | -17 | 52* | 36* | 1 | 31* | 61* | 37* | 40 | 1 | 56* | 66*
COc1ccc(C2=CC(c3ccc(Cl)cc3)n3cnnc3N2)cc1OC (stereo not drawn) | 15 | 47* | -103 | 39* | 50* | -6 | 26* | 49* | -4 | 1 | 6 | 2 | -8
COc1ccc(NC(=O)c2cc(-c3cc(OC)c(OC)c(OC)c3)nc3ccccc23)cc1OC | / | -5 | / | / | -6 | / | / | / | / | / | / | / | /
CCOC(=O)c1ccc(NC(=O)Cn2ncc(Cl)c(Cl)c2=O)cc1 | 81* | 52* | 11 | 27* | 27* | -5 | 37* | 11 | 24* | 15 | 99* | 65* | 14*
COC(=O)C1=C(C)NC2=C(C1c1ccc(O)cc1)S(=O)(=O)c1ccccc12 (stereo not drawn) | -3 | -2 | -11 | -16 | -16 | 0 | / | / | / | / | / | / | /
Cc1ccc(C(=O)OCn2ncc(Cl)c(Cl)c2=O)cc1 | -10 | 66* | -19 | 55* | 30* | -1 | 62* | 18 | 27* | 26 | 98* | 85* | 8
Cc1cc(C)n(Cc2ccccc2F)c(=O)c1C#N | -1 | -8 | -3 | -6 | -3 | -1 | / | / | / | / | / | / | /
COCCN(CC(=O)NC1CCCCC1)C(=O)/C=C/C(=O)c1ccc(OC)cc1O | 66* | 50* | 33 | 31* | 21 | -8 | 27* | -8 | / | / | / | 91* | 12*
COC(=O)N(C)C[C@H]1OCc2cn(nn2)CCCC(=O)N([C@@H](C)CO)C[C@@H]1C | / | -9 | / | / | / | / | / | / | / | / | / | / | /
COCCNC(=S)Nc1ccc(N2CCOCC2)c(S(=O)(=O)Nc2ccccc2OC)c1 | / | -7 | / | / | -1 | / | / | / | / | / | / | / | /
Cc1ccc(C)c(NS(=O)(=O)c2ccc(OCC(=O)N3CCCC3)cc2)c1 | 9 | -10 | -28 | 13 | -1 | -4 | / | / | / | / | / | / | /
COc1ccc2oc(=O)c(-c3csc(Nc4cccc(O)c4)n3)cc2c1 | 35 | 31* | -64 | 15 | 36* | -4 | / | / | 19 | 18 | -3 | 28* | 47*
CCN1/C(=C/C=C/c2oc3ccc(-c4ccccc4)cc3[n+]2CC)Oc2ccc(-c3ccccc3)cc21 | -434 | 47* | 9 | 40* | 25* | / | 35* | 57* | 25* | 27 | 69* | 67* | 57*
COc1ccc(N/C=C2\CCc3ccccc3C2=O)cc1 | 6 | 11 | -63 | 3 | 12 | 11 | / | / | / | / | / | / | /
CCOc1ccc(/C=C/[N+](=O)[O-])c2ccccc12 | 76* | 58* | 45 | 27* | 14 | 0 | 22 | -24 | / | / | / | 91* | 7
CCN(CC)c1ccc2cc(-c3nc(-c4ccc(OC)cc4)cs3)c(=O)oc2c1 | -1 | / | -19 | 80* | / | / | 90* | 115* | / | / | / | / | /
Cn1c(-c2c(N)n(CCCc3ccccc3)c3nc4ccccc4nc23)nc2ccccc21 | -52 | 58* | -45 | 48* | 32* | 3 | 54* | 86* | 62* | 63* | -2 | 79* | 80*
C=C(C)CN=CC1(C)CCC(C)=CO1 (stereo not drawn) | / | 3 | / | / | 2 | / | / | / | / | / | / | / | /
SMILES | Mcl1 Noxa PPI | NOD2-RIPK2 inh | Mcl1-Bid inh | TLR4 MyD88 comp | TLR9-MyD88 inh | Mcl-1 Bim block | TLR4 MyD88 cnf | BLA inhibitor ct | TLR9-MyD88 conf | BLA counter-1 | TLR9 CHO tox | NOD2 RIPK2 conf | BLA counter-2
CCC(=O)Nc1ccc(/C(C)=N/NC(=O)c2c(-c3ccccc3Cl)noc2C)cc1 | 6 | -6 | -2 | 5 | 0 | -2 | / | / | / | / | / | / | /
C[C@@H](C(=O)NCc1ccccc1)[C@@H]1C[C@@]1(C)[C@@H](NC(=O)OCc1ccccc1)c1ccccc1 | 13 | -5 | 5 | -9 | -7 | -3 | / | / | / | / | / | / | /
O=C(/C=C/c1ccco1)Nc1ccc(C(=O)N2CCOCC2)cc1 | 11 | -13 | -56 | -4 | -11 | -3 | / | / | / | / | / | / | /
CN(C)CCN(C(=O)c1cccc(Cl)c1)c1nc2c(Cl)cccc2s1 | -5 | 2 | -18 | 10 | 1 | -2 | / | / | / | / | / | / | /
C#CCOCCOCCOCCNc1nc(N2CCN(C(=O)[C@H]([C@@H](C)CC)n3cc([C@@H](N)Cc4ccc(O)cc4)nn3)CC2)nc(N2CCN(C(=O)[C@H]([C@@H](C)CC)n3cc([C@@H](N)Cc4ccc(O)cc4)nn3)CC2)n1 | -7 | 2 | 0 | -5 | 0 | -4 | / | / | / | / | / | / | /
Cc1onc(-c2ccccc2)c1C(=O)OCC(=O)N1CCCCC1 | / | -12 | / | / | -7 | / | / | / | / | / | / | / | /
CN1CCN(C(=O)CSc2nc(-c3cccs3)cc(-c3cccs3)c2C#N)CC1 | / | 18 | / | -10 | 24* | -5 | / | / | 21 | 19 | 5 | / | /
C=C1CC(COc2ccc3c(C)c(Cl)c(=O)oc3c2)(c2ccccc2)OC1=O (stereo not drawn) | / | 60* | / | / | 24* | / | / | / | 23* | 8 | 98* | 74* | 28*
CC[C@H](C)/C=C(C)/C=C/C1=CC2=CC(=O)[C@]3(C)OC(=O)[C@@H](C(C)=O)[C@@H]3C2=CO1 | 4 | 19 | -13 | 33* | 32* | 1 | 19 | 48* | 27* | 30 | 1 | / | /
